Measurements published in PubChem BioAssay (NCI).
The panel holds about 83,000 compounds, 20% with a hit somewhere; the sample as a whole holds those more often.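 Growth was measured after 48 h exposure to one concentration of compound in 96-well plates. Values under 10 count as active.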 Calls of active or inactive are those of the source.

system: HL-60(TB) leukemia; test: NCI-60 one-dose screen, 48 h (100 = growth as untreated, 0 = no growth, -100 = all killed); settings: 10 µM unless noted

Q: With `NS(=O)(=O)c1ccc(CCn2c(SCC(=O)N/N=C/c3cccnc3)nc3ccccc3c2=O)cc1` as the compound, how does the growth read?
A: 80.4% (inactive)

Q: For `COc1cc(OC)c(C(=O)/C=C/c2cc3c(cc2OCc2ccccc2)OC(C)(C)CC3)cc1CC=C(C)C`, which growth is on record?
A: -28.5% (active)

Q: With `COc1ccc(-c2nc(C#N)c(NCC(c3ccc(Cl)cc3)N3CCCCC3)o2)cc1` (stereo not given) as the compound, how does the growth read?
A: 74.3% (inactive)

Q: `c1ccc(-c2nc(Nc3nccnn3)c3ccccc3n2)cc1` was tested. Which growth did it give?
A: 99.4% (inactive)

Q: For `O=C(Cn1cc(COc2ncnc3c2cnn3-c2ccccc2)nn1)Nc1ccccn1`, which growth is on record?
A: 105% (inactive)

Q: How did the growth turn out when `COc1ccc(OC)c(/C=C/C(=O)c2c(C)nc3ccccc3c2/C=C/c2ccccc2)c1` was run?
A: 47% (inactive)

Q: `O=CNc1c(Cl)cc2c(c1Cl)Cc1cc([N+](=O)[O-])ccc1-2` was tested. Which growth did it give?
A: 17.5% (inactive)

Q: `CN1CCN(Cc2ccc(NC(=O)c3cccc(C#Cc4cnc(N)c5ncccc45)c3F)cc2C(F)(F)F)CC1` was tested. Which growth did it give?
A: 12% (inactive)

Q: For `C=CC(=O)Nc1cccc(Nc2nc(Nc3ccc(OCCOC(F)F)cc3)ncc2F)c1`, which growth is on record?
A: 19.8% (inactive)

Q: `O=c1cc(-c2ccc3c(c2)OCCO3)oc2cc(Cl)ccc12` was tested. Which growth did it give?
A: 110% (inactive)

Q: `CCCCN1CCN(c2ccc3nc(-c4ccc5nc(-c6ccc(OC)c(OC)c6)[nH]c5c4)[nH]c3c2)CC1` was tested. Which growth did it give?
A: -25.1% (active)

Q: For `O=C(Nc1ccc(F)cc1)Nc1ccc(Br)c(C(F)(F)F)c1`, which growth is on record?
A: -41.9% (active)

Q: Which growth does the source give for `CC(=O)OC1/C=C\CC/C=C\C1` (stereo not given) here?
A: 101% (inactive)

Q: `CN1CCN(c2cnc(C(=O)Nc3cc(F)cc4cccnc34)cn2)CC1` was tested. Which growth did it give?
A: 6.72% (active)

Q: `COc1cccc(-c2nn(-c3ccccc3)cc2-c2ccnc(NCCCNS(=O)(=O)c3ccc(Br)cc3)c2)c1` was tested. Which growth did it give?
A: 43.3% (inactive)

Q: `CCCCCCCCCCCCCOC(=O)c1c(C)[nH]c(/C=C2\N=C(c3ccc[nH]3)C=C2OC)c1C` was tested. Which growth did it give?
A: 9.46% (active)

Q: With `O=C(Nc1ccc(Br)cc1)C1=NCCCCN1` as the compound, how does the growth read?
A: 98% (inactive)

Q: For `Nc1nc(Nc2ccccc2SSc2ccccc2Nc2nc(N)nc(-c3cccs3)n2)nc(-c2ccsc2)n1`, which growth is on record?
A: -7.94% (active)

Q: `N#C/C=C(\c1ccc([N+](=O)[O-])cc1)n1nnc2cc(Cl)c(Cl)cc21` was tested. Which growth did it give?
A: 13.3% (inactive)

Q: `CCCCCc1ccc(S(=O)(=O)Nc2ccc3nc(N)oc3c2)cc1` was tested. Which growth did it give?
A: 28.9% (inactive)

Q: `C=C(C)[C@@H]1CC[C@]2(C#N)CC[C@]3(C)[C@H](CC[C@@H]4[C@@]5(C)CCCNC(C)(C)[C@@H]5CC[C@]43C)[C@@H]12` was tested. Which growth did it give?
A: 83.9% (inactive)

Q: Which growth does the source give for `O=C(COc1cccc(/C=C2\COc3ccccc3C2=O)c1)Nc1nccs1` here?
A: -58.4% (active)

Q: With `COc1cc(-c2nc(N3CCN(C)CC3)c3ccccc3n2)cc(OC)c1OC` as the compound, how does the growth read?
A: 67% (inactive)

Q: With `COc1ccc(SC2c3ccc(O)cc3Oc3nc(N)c(C#N)c(N)c32)cc1` (stereo not given) as the compound, how does the growth read?
A: 46.9% (inactive)

Q: With `Cc1cc(C(C)(C)CC(C)(C)C)ccc1OCCOCC[N+](C)(C)Cc1ccccc1` as the compound, how does the growth read?
A: -67.1% (active)

Q: Which growth does the source give for `Cc1nc(Cl)cc(N(c2cc(Cl)nc(C)n2)c2ncc(C(=O)Nc3c(C)cccc3Cl)s2)n1` here?
A: 81.3% (inactive)

Q: With `COc1ccc(/C(=C(\c2ccccc2)[N+](=O)[O-])c2ccc(OCCN3CCCC3)cc2)cc1` as the compound, how does the growth read?
A: 64.1% (inactive)

Q: How did the growth turn out when `Nc1ccc(C2=Nc3cccc4cccc(c34)S2)cc1` was run?
A: 76.7% (inactive)

Q: Which growth does the source give for `COc1ccccc1NC(=O)n1c(=O)cc(C)c2ccc(O)cc21` here?
A: 105% (inactive)

Q: For `COc1cc(C=Nc2oc(-c3ccccc3)c(-c3ccccc3)c2C#N)cc(CN2CCCCC2)c1O`, which growth is on record?
A: 92.5% (inactive)

Q: `CCCCCCNCc1cc(C(C)(C)C)cc(CNCCCCCC)c1O` was tested. Which growth did it give?
A: -45.1% (active)

Q: Which growth does the source give for `O=C1C=CC(=O)C2=C1CCCC2` here?
A: 28.7% (inactive)

Q: With `CN(C)c1ccc(/C=N/NC(=O)c2cccc3ccccc23)c(Cl)c1` as the compound, how does the growth read?
A: -2.75% (active)

Q: `COc1cc2c(c(OC)c1OC)-c1ccc(NNC(=S)N(Cc3cccc(C[N+](Cc4cccc(CNC56CC7CC(CC(C7)C5)C6)c4)(Cc4cccc(CNC56CC7CC(CC(C7)C5)C6)c4)Cc4cccc(CN(C(=S)NNc5ccc6c(cc5=O)[C@@H](NC(C)=O)CCc5cc(OC)c(OC)c(OC)c5-6)C56CC7CC(CC(C7)C5)C6)c4)c3)C34CC5CC(CC(C5)C3)C4)c(=O)cc1[C@@H](NC(C)=O)CC2` (stereo not given in full) was tested. Which growth did it give?
A: -63.4% (active)

Q: How did the growth turn out when `NC(N)=N/N=C/c1ccc(Br)cc1` was run?
A: -0.0458% (active)

Q: With `COc1cc(C(=O)c2cnc(-c3ccc4cc[nH]c4c3)[nH]2)cc(OC)c1OC` as the compound, how does the growth read?
A: -1.01% (active)

Q: With `COc1ccccc1CNCCCN1C(=O)c2ccc3c4c(ccc(c24)C1=O)C(=O)N(CCCCNCCCN)C3=O` as the compound, how does the growth read?
A: -34.2% (active)

Q: `Oc1c(Br)cc(Br)c2ccc(Cn3cc(-c4ccc(C(F)(F)F)cc4)nn3)nc12` was tested. Which growth did it give?
A: -5.83% (active)

Q: For `CN1CCN(Cc2ccc(NC(=O)c3cccc(C#Cc4c(N)ncc5ccc(F)cc45)c3)cc2C(F)(F)F)CC1`, which growth is on record?
A: -53.7% (active)

Q: Which growth does the source give for `CCSc1ccnc(N)n1` here?
A: 108% (inactive)
